Experiment in all cases: NCI-60 one-dose screen, 48 h (100 = growth as untreated, 0 = no growth, -100 = all killed)
Common to all, as to details: 10 µM unless noted

Test [1] deals with HCT-15 colon.
Test [2] has as its system HT29 colon.
Test [3] deals with SNB-75 CNS.
Test [4] has as its system SNB-19 CNS.
The test system of test [5] is U251 CNS.
Test [6] relates to PC-3 prostate.
Test [7] concerns SK-MEL-5 melanoma.
Test [8] concerns UACC-62 melanoma.
Test [9] relates to LOX IMVI melanoma.
Test [10] deals with SK-MEL-28 melanoma.
Test [11] deals with SK-MEL-2 melanoma.
The subject of test [12] is EKVX NSCLC.
Test [13] relates to SN12C renal.
The test system of test [14] is UO-31 renal.
The subject of test [15] is TK-10 renal.
Test [16] has as its system ACHN renal.
Test [17] concerns CAKI-1 renal.
The test system of test [18] is A498 renal.
Test [19] concerns CCRF-CEM leukemia.
Test [20] concerns MOLT-4 leukemia.

We go through eight compounds from PubChem BioAssay (NCI).

SMILES strings stand for the structures. About 83,000 compounds went through this panel and 20% of them were active in at least one assay; those are over-represented in the sample as a whole.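 Step 1: grow cells in 96-well plates. Step 2: add test compound at a single concentration. Step 3: incubate 48 h. Step 4: record percent growth.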 Values without a mark were called inactive. Active and inactive are the calls of the source. How the source made its calls: active means growth percent below 10; inactive means the rest.

With `O=C1CC(N2C(=O)/C(=C/C(Cl)=C\c3ccc([N+](=O)[O-])cc3)SC2=S)C(=O)N1c1ccc(Cl)cc1` (stereo not given), the growth is -8.75% (active) in test [1]; 4.25% (active) in [2]; 17.2% in [3]; 17.4% in test [4]; 1.45% (active) in [5]; -5.48% (active) in [6]. Also, the growth in [7] is 59.9%; in test [8], 16.4%; in test [9], -71.7% (active); in test [10], 18.2%; in [11], 68.3%; in test [12], 32.3%. Moreover, the growth in test [13] was 4.02% (active); in test [14], -42.8% (active); in test [15], 38%; in test [16], 1.2% (active); in test [17], 23.5%; in [18], 55%. The growth is 11.4% in [19] and 11.7% in [20].

As to `Cc1ccc(-c2csc(NC(=O)CN3CCN(c4cc5c(cc4F)c(=O)c(C(=O)O)cn5C4CC4)CC3)n2)cc1`, the growth in [1] is 10.2%; in [2] it was 0.375% (active); in test [3] it was 20.1%; in test [4], 27.7%; in test [5], 7.62% (active); in [6], 6.64% (active). In addition, the growth is -26.4% (active) in test [7]; 19.1% in [8]; 0.737% (active) in test [9]; 41% in test [10]; -13.5% (active) in test [11]; 16.5% in [12]. Moreover, the growth is 16.4% in [13]; 12.1% in test [14]; 15.9% in test [15]; 4.32% (active) in [16]; 20.8% in test [17]; 7.69% (active) in test [18]. The growth is 8.52% (active) in test [19] and 4.51% (active) in test [20].

With `CCOC(=O)c1c(NC(=O)c2ccc(C(C)C)cc2)sc2c(CN(C)C)c(O)ccc12`, the growth in test [1] was -49.2% (active); in test [2], 27%; in test [3], 98.5%; in [4], 57.8%; in test [5] it was 6.18% (active); in test [6], 96.1%. The growth in test [7] was 80.7%; in test [8], 53.8%; in test [9], -83.3% (active); in test [10], -14.9% (active); in test [11], 88.3%; in test [12], 97.1%. Besides, the growth in test [13] is 82%; in test [14], 70.5%; in test [15] it was 107%; in [16] it was 37.8%; in test [17], 75.7%; in test [18], 41.5%. Further, the growth in [19] was 8.75% (active); in [20] it was -21% (active).

On to `Cn1cc(-c2nonc2-c2c[nH]c3ccc(Br)cc23)c2cc(Br)ccc21`, for which the growth in test [1] is 28.2%; in test [2] it was 20.6%; in test [3], -11.2% (active); in test [4], 42.8%; in test [5], 42.9%; in [6], 43.4%. Also, the growth is 70.3% in test [7]; 53.9% in test [8]; 24.8% in [9]; 59.4% in test [10]; 73.9% in test [11]; 33.5% in [12]. Moreover, the growth in test [13] is 66.9%; in [14] it was 24.4%; in [15] it was 39.6%; in test [16], 14.3%; in test [17], 24%; in test [18], 28%. The growth in [19] is 34.4%; in test [20], 25.1%.

In the case of `COc1ccc(OC)c(-c2c(C#N)c(-c3cccs3)nc3c2c(-c2ccccc2)nn3-c2ccccc2)c1`, the growth is 104% in test [1]; 97.4% in test [2]; 89% in test [3]; 96.6% in [4]; 100% in [5]; 93.5% in test [6]. Moreover, the growth in [7] is 102%; in [8] it was 90.2%; in test [9], 104%; in [10], 107%; in [11], 107%; in test [12], 99.7%. Besides, the growth in test [13] is 99.3%; in test [14] it was 97.1%; in [15] it was 108%; in test [16], 102%; in test [17], 91.9%; in test [18] it was 103%. In addition, the results for the growth in test [19] and in test [20] were 99.7% and 99.4%, respectively.

Regarding `Cc1ccc(/C=C2\CN(C(=O)OC(C)(C)C)C/C(=C\c3ccc(C)cc3)C2=O)cc1`, the growth in test [1] is 1.94% (active); in [2] it was -49.9% (active); in test [3], 79.7%; in [4], 71.4%; in [5], 12.4%; in test [6], 29.9%. Also, the growth was 78.9% in test [7]; 56.5% in test [8]; -63.2% (active) in [9]; 87.3% in test [10]; 83.8% in [11]; 84.3% in [12]. In addition, the growth in test [13] is 60.7%; in [14], 66.9%; in test [15], 87%; in test [16], 20.3%; in [17] it was 61%; in [18], 67.6%. Also, the growth was 3.02% (active) in test [19] and 34.7% in [20].

With `COc1ccc(/C=C2\C(=O)N=C3N2NC(c2cc(Br)ccc2O)C=C(C)N3c2ccccc2)cc1` (stereo not given), the growth was 103% in test [1]; 106% in [2]; 99% in [3]; 93.8% in test [4]; 93.8% in [5]; 92.1% in test [6]. For the same compound, the growth in [7] was 97%; in test [8], 90.6%; in test [9], 95%; in test [10], 99.1%; in test [11], 104%; in test [12] it was 105%. The growth is 97.6% in test [13]; 81.6% in test [14]; 118% in test [15]; 99% in test [16]; 96.5% in test [17]; 94.1% in [18]. In addition, the growth in [19] is 99.8%; in test [20], 97.4%.

Consider `COc1cc(-c2csc(NC(=O)c3cc(-n4cnc(C)c4)cc(C(F)(F)F)c3)n2)cc(OC)c1OC`, for which the growth in test [1] was 39.5%; in test [2], 52.6%; in [3], 78.6%; in test [4] it was 62.2%; in test [5] it was 56.9%; in test [6], 37.3%. The growth in test [7] was 51%; in [8] it was 44.1%; in test [9], 53.9%; in [10], 78.9%; in [11], 67.6%; in test [12], 69.1%. The growth is 44.1% in test [13]; 29.8% in [14]; 85.6% in test [15]; 54.3% in test [16]; 62.8% in test [17]; 60.6% in [18]. The figures for the growth in test [19] and in [20] were 24.4% and 37.3%, respectively.
